We go through 27 compounds from PubChem BioAssay (NCATS).

What all share (experiment): qHTS profiling for inhibitors of Plasmodium falciparum proliferation (AID 504749); note: nearly all actives have a fitted effect of over 60% in size
Conditions in all cases: P. falciparum in erythrocytes, SYBR Green DNA, 72 h; series mostly up to 28.7 µM
On the technique in general: In qHTS, concentration-response curves come from the screen itself.

In experiment [1] the test system is CP266. In outline: (§1)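 Three-day growth assay of blood-stage parasites in erythrocytes (0.3% parasitemia, 2.5% hematocrit) at 37 C, 5% CO2, quantified by SYBR Green DNA staining after overnight detergent lysis.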
Experiment [2] has as its system CP297. An outline of the steps:
as §1

Experiment [3] concerns CP305. In outline: as §1
Experiment [4] relates to CP315. An outline of the steps: as §1
In experiment [5] the test system is CP325. In outline:
as §1

In experiment [6] the test system is CP329. In outline:
as §1

In experiment [7] the test system is CP286. In outline: as §1
Experiment [8] relates to CP268. In outline:
as §1

The test system of experiment [9] is CP291. In outline: as §1
The test system of experiment [10] is CP269. An outline of the steps: as §1

Inconclusive results are not listed. Activity calls are given as the source filed them. Calls come from the whole dose curve; as a rule, active = well fitted inhibition curve with a large enough effect; inconclusive = small, poorly fitted or top-dose-only effect; inactive = flat fitted curve, though single readings scatter.
Potency is the fitted concentration of half-maximal effect.

For the compound `CN1CCCC(CN2c3ccccc3Sc3ccccc32)C1` (stereo not given), the Potency result in [1], in [2], in experiment [3], in experiment [4], in experiment [5] and in experiment [6] was “inactive” each time.
For the compound `CC(=O)[O][Al][O]C(C)=O`, the Potency result in [1], in [7] and in experiment [4] was “inactive” in each case.
For `N[C@@H](Cc1cc(I)c(Oc2ccc(O)c(I)c2)c(I)c1)C(=O)O`, the Potency entry in experiment [1], in experiment [8], in experiment [3], in experiment [4], in experiment [5] and in experiment [6] was “inactive” throughout.
Regarding `O=C(CCCN1CCC(C(=O)c2ccc(F)cc2)CC1)c1ccc(F)cc1`, the Potency result in [1], in [2], in [4], in experiment [5] and in [6] was “inactive” throughout.
Consider `CN1CCc2c(c3ccccc3n2Cc2ccccc2)C1`, for which the Potency result in experiment [1], in experiment [7], in [9], in experiment [2], in experiment [3] and in experiment [4] was “inactive” each time. Moreover, the Potency result in [6] was “inactive”.
With `COc1ccc2c(=O)c(C)c(-c3ccccc3)oc2c1CN(C)C`, the Potency entry in [1], in experiment [10], in experiment [2], in experiment [3], in [4] and in experiment [5] was “inactive” throughout.
Take `O=C(O)c1cc(N=Nc2ccc(O)c(C(=O)O)c2)ccc1O`: the Potency result in [1], in [8], in experiment [10], in experiment [9], in experiment [2] and in [3] was “inactive” each time. Moreover, the Potency entry in experiment [4], in [5] and in experiment [6] was “inactive” in each case.
With `CC(CN(C)C)CN1c2ccccc2Sc2ccc(C(F)(F)F)cc21` (stereo not given), the Potency entry in experiment [1], in experiment [4] and in experiment [5] was “inactive” each time. The Potency in experiment [7] is 11.2 µM (active).
With `N#Cc1ccc2c(c1)N(CCCN1CCC(O)CC1)c1ccccc1S2`, the Potency entry in [1], in [2] and in experiment [4] was “inactive” each time.
Take `Cn1c(O)c(N=NC(N)=S)c2ccccc21`: the Potency result in experiment [1], in [8], in [10], in experiment [2], in experiment [4] and in [5] was “inactive” each time. Besides, the Potency entry in experiment [6] is “inactive”.
Take `CC(O)CN(C)C` (stereo not given): the Potency result in [8], in experiment [10], in experiment [7], in [9], in [2] and in experiment [3] was “inactive” throughout. The Potency result in [4] and in [5] was “inactive” each time.
For the compound `CC(=O)Nc1ccc(NC(=S)NC(=O)c2ccc(C(C)(C)C)cc2)cc1`, the Potency result in experiment [1], in experiment [8], in experiment [10], in experiment [9], in experiment [2] and in experiment [3] was “inactive” each time. Moreover, the Potency entry in [4], in [5] and in experiment [6] was “inactive” throughout.
On to `O=c1n(CC2CO2)c(=O)n(CC2CO2)c(=O)n1CC1CO1` (stereo not given), for which the Potency entry in [1], in experiment [10], in experiment [4], in experiment [5] and in experiment [6] was “inactive” each time.
Turning to `c1ccc2c(c1)Sc1ccccc1N2CCN1CCCC1`, the Potency in experiment [8] is 9.53 µM (active); in experiment [10], 15.1 µM (active); in experiment [7] it was 10 µM (active); in experiment [9], 13.5 µM (active); in experiment [2] it was 12 µM (active); in experiment [3], 15.1 µM (active). For the same compound, the Potency was 12 µM (active) in experiment [4], 15.1 µM (active) in experiment [5] and 15.1 µM (active) in [6].
As for `FC(F)(F)COCC(F)(F)F`, the Potency entry in [8], in experiment [10], in experiment [7], in experiment [9], in experiment [2] and in experiment [3] was “inactive” in each case. In addition, the Potency result in experiment [4], in [5] and in [6] was “inactive” in each case.
Take `Cc1cc(-c2ccc(N=Nc3c(S(=O)(=O)O)cc4cc(S(=O)(=O)O)cc(N)c4c3O)c(C)c2)ccc1N=Nc1c(S(=O)(=O)O)cc2cc(S(=O)(=O)O)cc(N)c2c1O`: the Potency result in experiment [1], in [10], in [7], in experiment [9], in [2] and in experiment [3] was “inactive” throughout. The Potency result in experiment [4], in experiment [5] and in [6] was “inactive” in each case.
On to `Oc1cccc(O)c1O`, for which the Potency entry in experiment [1] and in [4] was “inactive” throughout.
Consider `COc1ccc2c(c1)OC(C)(C)C(c1ccccc1)C2c1ccc(OCCN2CCCC2)cc1` (stereo not given), for which the Potency was 15.1 µM (active) in experiment [1]; 5.36 µM (active) in [10]; 3.16 µM (active) in experiment [7]; 6.01 µM (active) in experiment [9]; 15.1 µM (active) in [2]; 13.5 µM (active) in experiment [3]. In experiment [5], the Potency is 6.75 µM (active).
Turning to `CN(C)C(=O)CCSC(SCCC(=O)O)c1cccc(/C=C/c2ccc3ccc(Cl)cc3n2)c1` (stereo not given), the Potency result in experiment [1], in experiment [8], in experiment [10], in experiment [9], in experiment [3] and in experiment [4] was “inactive” each time. Also, the Potency result in experiment [5] and in experiment [6] was “inactive” each time.
With `CSCCC(N)C(=O)O` (stereo not given), the Potency result in experiment [1], in experiment [10], in [7], in experiment [2], in experiment [3] and in experiment [5] was “inactive” in each case. Moreover, in [6], the Potency entry was “inactive”.
Turning to `C[Si](C)(C)O[Si](C)(C)C`, the Potency entry in experiment [8], in [10], in [7], in experiment [9], in experiment [2] and in experiment [3] was “inactive” each time. The Potency entry in experiment [4], in experiment [5] and in experiment [6] was “inactive” throughout.
Take `CC(C)C1=CC2=CC[C@@H]3[C@](C)(CCC[C@@]3(C)C(=O)O)[C@H]2CC1`: the Potency entry in experiment [7] was “inactive”.
As for `O=P(O)(O)OC[C@H](O)CO`, the Potency result in experiment [8], in experiment [10], in experiment [7], in experiment [9], in experiment [2] and in experiment [3] was “inactive” each time. Besides, the Potency result in [4], in [5] and in [6] was “inactive” each time.
Turning to `NC(=S)N=Nc1ccc(NN=C(N)N)cc1`, the Potency in [8] was 9.53 µM (active); in experiment [10], 6.75 µM (active); in experiment [7], 4.47 µM (active); in experiment [9], 8.49 µM (active); in experiment [2], 9.53 µM (active); in [3] it was 7.57 µM (active). The Potency in experiment [4] is 8.49 µM (active); in experiment [5], 10.7 µM (active); in experiment [6], 7.57 µM (active).
In the case of `CC(=O)c1ccc2c(c1)N(CCCN1CCN(CCO)CC1)c1ccccc1S2`, the Potency is 12 µM (active) in [8]; 10.7 µM (active) in experiment [10]; 8.91 µM (active) in [7]; 16.9 µM (active) in [5]; 15.1 µM (active) in experiment [6].
Turning to `CSc1nc2cc(Oc3cccc(Cl)c3Cl)c(Cl)cc2[nH]1`, the Potency in [10] is 12 µM (active); in [7], 10 µM (active); in experiment [9], 8.49 µM (active); in experiment [2], 12 µM (active); in [3], 13.5 µM (active); in experiment [5] it was 13.5 µM (active). The Potency in [6] was 13.5 µM (active).
Regarding `COc1cc(NCCCC(C)N)c2ncccc2c1` (stereo not given), the Potency in experiment [8] was 6.75 µM (active); in experiment [10], 7.57 µM (active); in experiment [7], 1.41 µM (active); in [2], 8.49 µM (active); in experiment [3], 6.75 µM (active); in experiment [5], 7.57 µM (active).
